# Test results taken from PubChem BioAssay (Tox21).
# Results filed as inconclusive are left out. Where a call stands in place of a potency, no number is given. Unmarked numbers belong to inactive results. Calls of active or inactive are those of the source. Unless noted, calls follow the shape of the dose curve; as a rule, active = well fitted curve in the direction sought with a large enough effect in the repeat runs; inconclusive = weak or mixed curves; inactive = no such curve, though single readings can be large; an effect the other way counts as inactive or inconclusive.
# Assays:
# [1] = qHTS assay to identify small molecule agonists of the vitamin D receptor (VDR) signaling pathway - cell viability counter screen (AID 743224); also: series mostly up to about 63 µM; nearly all actives have a fitted effect of over 50% in size
# How it was run: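 In parallel with the bla FRET readout, cytotoxicity toward VDR-bla cells after 16 h compound exposure was assessed by CellTiter-Glo, with luminescence recorded after a 30 min room-temperature incubation.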
# [2] = qHTS assay to identify small molecule agonists of the NFkB signaling pathway (AID 1159509; active = well fitted curve in the direction sought with a large enough effect in the signal ratio in the repeat runs, not every such curve was filed as active; the % refers to the signal ratio; also: series mostly up to about 61 µM)
# How it was run: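 Beta-lactamase reporter assay run in quantitative high-throughput format on an NF-kB-responsive ME-180 line, with 5 hr compound treatment and a FRET-based blue/green fluorescence readout.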
# [3] = qHTS assay to identify small molecule agonists of the endoplasmic reticulum stress response signaling pathway - cell viability counter screen (AID 1159517; calls by dose curve; also: series mostly up to about 61 µM; nearly all actives have a fitted effect of over 50% in size)
# How it was run: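 After overnight attachment, ESRE-bla HeLa cells were treated with Tox21 library compounds for 5 hr. CellTiter-Glo luminescence, read 30 min post-addition at room temperature, reported viability.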
# [4] = qHTS assay to identify small molecule antagonists of the retinoid-related orphan receptor gamma (ROR-gamma) signaling pathway - cell viability counter screen (AID 1159520); also: nearly all actives have a fitted effect of over 50% in size
# How it was run: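 Cytotoxicity was read from cellular ATP (CellTiter-Glo luminescence) after 16 hr at 37 C with 1 uM doxycycline induction. The inducer was added 2 hr after compound transfer to Tet-on ROR gamma CHO cells.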
# [5] = qHTS assay to identify small molecule agonists of the AP-1 signaling pathway - cell viability counter screen (AID 1159525; calls by dose curve; also: nearly all actives have a fitted effect of over 55% in size)
# How it was run: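 Intracellular ATP by Cell Titer Glo luminescence (30 min, RT) in the same ME-180 AP-1-bla wells after the 5 h compound exposure at 37 °C. Normalised to tetra n-octyl ammonium bromide and DMSO controls.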
# [6] = qHTS assay to identify small molecule agonists of the AP-1 signaling pathway (AID 1159526; calls by dose curve)
# [7] = biological target: Retinoic acid receptor RXR-alpha (Homo sapiens) (UniProt P19793); assay: qHTS assay to identify small molecule agonists of the RXR signaling pathway (AID 1159527; calls by dose curve; also: nearly all actives have a fitted effect of over 35% in size)
# How it was run: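 Agonist-mode beta-lactamase reporter assay: HEK 293T RXR-alpha-UAS-bla cells treated 16 hr at 37 C with compounds, 9-cis retinoic acid as positive control. LiveBLAzer FRET substrate, 405 nm excitation, 460/530 nm emission.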
# [8] = qHTS assay to identify small molecule agonists of the RXR signaling pathway - cell viability counter screen (AID 1159529); also: series mostly up to about 77 µM; nearly all actives have a fitted effect of over 50% in size
# How it was run: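 CellTiter-Glo luminescence gave viability in the wells also read for beta-lactamase. Cells (RXR-alpha-UAS-bla HEK 293T, 2% charcoal-stripped FBS medium) had 5 hr plating, then 16 hr compound exposure at 37 C; tetraoctyl ammonium bromide served as positive control.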
# [9] = qHTS assay to identify small molecule antagonists of the retinoid acid receptor (RAR) signaling pathway - cell viability counter screen (AID 1159551); also: nearly all actives have a fitted effect of over 35% in size
# How it was run: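 Viability of C3RL4 cells is quantified from ATP by luminescence after 6 h treatment at 37 C with compounds and 1 uM retinol.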
# [10] = qHTS assay to identify small molecule antagonists of the retinoic acid receptor (RAR) signaling pathway (AID 1159552; also: nearly all actives have a fitted effect of over 50% in size)
# How it was run: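 Luminescent RARE reporter read-out in C3RL4 cells: 6 hr co-treatment at 37 C of test compounds with retinol at 1 uM final. Cells plated overnight beforehand; luciferase reagent incubated 30 min at room temperature before reading.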
# [11] = qHTS assay to identify small molecule agonists of the retinoic acid receptor (RAR) signaling pathway (AID 1159553); also: potency is read from the fitted curve at half-maximal effect
# How it was run: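 Compounds dissolved in DMSO were pinned onto C3RL4 cells seeded the previous day, and plates were held 6 hr at 37 C. RARE-driven luciferase output was then read by luminescence.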
# [12] = qHTS assay to identify small molecule antagonists of the estrogen related receptor (ERR) signaling pathway from Tox21 library - cell viability counter screen (AID 1224834); also: nearly all actives have a fitted effect of over 30% in size
# How it was run: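 In this quantitative HTS format, ERR cells receive compounds in DMSO and are incubated for 17.5 h at 37 C. Live-cell protease activity is then detected with CellTiter-Fluor.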
# [13] = qHTS assay to identify small molecule agonists of the endoplasmic reticulum stress response signaling pathway (AID 1159516; active = well fitted activation curve with a large enough effect in the signal ratio in the repeat runs, not every such curve was filed as active; the % refers to the signal ratio)
# How it was run: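 Beta-lactamase expression from the ER stress response element in HeLa reporter cells is quantified with the LiveBLAzer B/G FRET substrate, read at 405 nm excitation after 2 hr at room temperature, following 5 hr compound treatment at 37 C.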
# [14] = biological target: Nuclear receptor ROR-gamma (Homo sapiens) (UniProt P51449); assay: qHTS assay to identify small molecule antagonists of the retinoid-related orphan receptor gamma (ROR-gamma) signaling pathway (AID 1159521)
# How it was run: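 Antagonist read-out: drop in luminescence (ONE-Glo) from an RORE-LUC reporter in CHO cells with doxycycline-inducible ROR-gamma; 2 hr compound pretreatment, 1 uM doxycycline, 16 hr incubation at 37 C.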
# [15] = qHTS assay to identify small molecule antagonists of the vitamin D receptor (VDR) signaling pathway - cell viability counter screen (AID 743225); also: nearly all actives have a fitted effect of over 50% in size
# How it was run: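 Cytotoxicity counter screen read by CellTiter-Glo luminescence (30 min, room temperature) in the same wells as the VDR-bla antagonist readout. HEK 293T VDR-UAS-bla cells had 16 h at 37C with compound and 3 nM (final) 1-alpha,25-dihydroxyvitamin D3, then 2 h with FRET substrate.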
# [16] = qHTS assay to identify small molecule agonists of the NFkB signaling pathway - cell viability counter screen (AID 1159515; calls by dose curve; also: series mostly up to about 61 µM; nearly all actives have a fitted effect of over 55% in size)
# How it was run: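 Plate 2,000 NFkB-bla ME-180 cells/well; incubate overnight. Add compounds, 5 hr at 37 C. Add FRET substrate, 1.5 hr RT. Add CellTiter-Glo, 30 min RT; read luminescence.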
# [17] = qHTS assay to identify small molecule antagonists of the estrogen related receptor (ERR) signaling pathway - cell viability counter screen (AID 1224818);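 also: series mostly up to about 46 µM; viability measured after 17.5 h of compound exposure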
# How it was run: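 Cytotoxicity check run alongside the ERR antagonist screen: cells exposed to test compounds 17.5 h at 37 C, viability taken as CellTiter-Fluor fluorescence intensity.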
# [18] = tested on: estrogen-related receptor alpha (ERRalpha) with PGC-1alpha coactivator, human; assay: qHTS assay to identify small molecule antagonists of the estrogen related receptor signaling pathway with the pleiotropic PPARgamma coactivator (PGC) (AID 1224821; calls by dose curve)
# How it was run: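 Screening used NTP's PGC/ERR cells, dosed via pin tool with compound in DMSO alongside positive and negative controls. After 18 h at 37 C, One-Glo reagent sat 30 min at room temperature before luminescence detection.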
# [19] = qHTS assay to identify small molecule antagonists of the estrogen related receptor signaling pathway with the pleiotropic PPARgamma coactivator (PGC) cell viability counter screen (AID 1224822;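 also: series mostly up to about 46 µM; viability read after 17.5 h compound exposure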)
# How it was run: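 Viable cell signal (CellTiter-Fluor, 30 min, 37 C/5% CO2) was measured in PGC/ERR cells after a 17.5 h compound incubation.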
# [20] = qHTS assay to identify small molecule agonists of the estrogen related receptor signaling pathway with the pleiotropic PPARgamma coactivator (PGC) (AID 1224823)
# How it was run: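 In this quantitative high-throughput screen, an 18 h, 37 C treatment of PGC/ERR cells with compounds in DMSO preceded a One-Glo luminescence read taken after 30 min at room temperature.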
# Retinoic acid receptor RXR-alpha (Homo sapiens), sequence (P19793 whole entry, looked up): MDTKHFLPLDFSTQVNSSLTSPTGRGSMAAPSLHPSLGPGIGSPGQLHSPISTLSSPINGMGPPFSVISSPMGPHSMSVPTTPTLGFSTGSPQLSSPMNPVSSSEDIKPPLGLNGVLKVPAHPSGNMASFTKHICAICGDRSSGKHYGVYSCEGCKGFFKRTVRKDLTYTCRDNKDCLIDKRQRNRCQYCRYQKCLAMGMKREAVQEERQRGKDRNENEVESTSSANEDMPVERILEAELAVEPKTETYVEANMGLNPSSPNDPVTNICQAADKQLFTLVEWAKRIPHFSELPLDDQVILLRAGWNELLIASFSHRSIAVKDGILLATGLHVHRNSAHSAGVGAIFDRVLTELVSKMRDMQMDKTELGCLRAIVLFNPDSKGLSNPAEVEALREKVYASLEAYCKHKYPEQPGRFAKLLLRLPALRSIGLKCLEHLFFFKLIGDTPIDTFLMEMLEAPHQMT
Structure (SMILES),Potency [1],outcome [2],outcome [3],Potency [4],outcome [5],Potency [6],Potency [7],Potency [8],outcome [9],Potency [10],Potency [11],Potency [12],outcome [13],Potency [14],Potency [15],outcome [16],outcome [17],outcome [18],outcome [19],outcome [20]
O=C(Cl)c1cccc([N+](=O)[O-])c1,inactive,inactive,inactive,inactive,inactive,inactive,inactive,inactive,inactive,inactive,inactive,inactive,–,–,–,–,–,–,–,–
O=C1CCN(c2ccccc2)N1,–,inactive,–,inactive,inactive,–,–,inactive,inactive,inactive,inactive,–,inactive,inactive,–,–,–,–,–,–
Cc1c[nH]c(=S)[nH]c1=O,–,inactive,inactive,inactive,inactive,–,inactive,inactive,inactive,inactive,–,inactive,inactive,inactive,inactive,–,–,–,–,–
C=CCCC=C,–,–,inactive,inactive,inactive,–,inactive,inactive,inactive,inactive,–,–,inactive,inactive,inactive,inactive,–,–,–,–
CCCCCCOc1ccc(N)cc1,–,inactive,–,inactive,inactive,–,–,–,inactive,inactive,10.9 µM (active),–,–,inactive,inactive,inactive,–,–,–,–
CN1CCN(C2=Nc3ccccc3Oc3ccc(Cl)cc32)CC1,inactive,inactive,inactive,inactive,–,–,–,–,inactive,–,inactive,–,inactive,inactive,inactive,–,inactive,inactive,inactive,inactive
COc1nc(C)nc(NC(=O)NS(=O)(=O)c2ccccc2OCCCl)n1,inactive,inactive,inactive,inactive,inactive,inactive,inactive,–,inactive,inactive,inactive,inactive,inactive,–,inactive,–,–,–,–,–
COc1ccc(Nc2ccc(OC)cc2)cc1,inactive,inactive,inactive,inactive,–,–,inactive,inactive,inactive,inactive,4.94 µM (active),–,inactive,inactive,inactive,–,–,–,–,–
COC(=O)/C=C(/C)N,–,inactive,inactive,inactive,inactive,inactive,–,inactive,inactive,inactive,inactive,inactive,inactive,–,inactive,–,–,–,–,–
CC(C)S,inactive,inactive,inactive,inactive,inactive,inactive,–,–,inactive,–,inactive,inactive,inactive,–,inactive,–,–,–,–,–
CC(C)(C)c1cccc(O)c1,inactive,inactive,inactive,inactive,inactive,inactive,inactive,inactive,inactive,inactive,inactive,inactive,inactive,–,inactive,–,–,–,–,–
